Measured values taken from PubChem BioAssay (NCI).
This is part of a sample that, as a whole, favours compounds with a hit. Of some 83,000 tested, about 20% had one in any assay.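 Step 1: grow cells in 96-well plates. Step 2: add test compound at a single concentration. Step 3: incubate 48 h. Step 4: record percent growth.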 The source made the active and inactive calls. The calls were made as follows: active = growth percent below 10; inactive = the rest.

system: KM12 colon; test: NCI-60 one-dose screen, 48 h (100 = growth as untreated, 0 = no growth, -100 = all killed); conditions: 10 µM unless noted

Row | SMILES | growth
1 | Cc1ccc(-c2c3c(N)nc(-c4ccncc4)nc3nc3c2c(C)nn3-c2ccccc2)cc1 | 74.7% (inactive)
2 | N#Cc1c(-c2ccccc2)cc(-c2ccccc2)n(CCCCCCC(=O)O)c1=O | 98.9% (inactive)
3 | CCCCCN(CCCCC)CCCNc1c2c(nc3ccc(Cl)cc13)CCCC2 | 55.5% (inactive)
4 | Cc1cc(C)nc(NS(=O)(=O)c2ccc(Nc3nc4nc(SCc5ccccc5)nc(-c5ccc(O)cc5)c4c(=O)[nH]3)cc2)n1 | 107% (inactive)
5 | O=C1/C(=C/c2ccccc2Cl)CCc2ccccc21 | 108% (inactive)
6 | C/C(=C\CCc1ccoc1)CC/C=C(\C)CCCC1COC(=O)C1 (stereo not given) | 93.3% (inactive)
7 | CC1Cc2ccccc2N1C(=O)c1ccc(C(=O)c2ccccc2)cc1 (stereo not given) | 101% (inactive)
8 | COC(=O)[C@H](Cc1cn(C)cn1)NC(=O)[C@H](C)NC(=O)Nc1cc(C(F)(F)F)cc(C(F)(F)F)c1 | -70.8% [100 µM] (active)
9 | N#Cc1ccccc1C#Cc1ccccc1C#Cc1ccc(OCCCCCCOc2ccc(C#Cc3ccccc3C#Cc3ccccc3C#N)cc2)cc1 | 105% (inactive)
10 | CC[N+](CCCCCCCCCC[N+](CC)(c1ccccn1)c1ccccn1)(c1ccccn1)c1ccccn1 | 5.01% (active)
11 | COc1ccc2c(c1)C(=Nc1cc(OC)c(OC)c(OC)c1)C(=O)N2 | 105% (inactive)
12 | O=C(/C=C/c1c(-c2ccccc2)[nH]c2ccccc12)S(=O)(=O)c1ccccc1 | 36.3% (inactive)
13 | O=c1ccn(C2CC=C(CO)O2)c(=O)[nH]1 (stereo not given) | 103% (inactive)
14 | C=CCN(/C=C/CN(CC=C)CC=C)CC=C | 105% (inactive)
15 | Cc1ccc2nc(-c3ccc(N(C)C)c(Br)c3)cn2c1 | 95.4% (inactive)
16 | CN(C)CCC(=O)Nc1ccc(-n2cc(-c3cccc(NC(=S)Nc4cccc(-c5cn(-c6ccc(NC(=O)CCN(C)C)cc6)nn5)c4)c3)nn2)cc1 | 56.3% (inactive)
17 | C[C@]12CC[C@H](O)CC1=CC[C@@H]1[C@@H]2CC[C@]2(C)C(c3cccnc3)=CC[C@@H]12 | 52.8% (inactive)
18 | CCCCCCC(CC#N)(CCC)CCCC (stereo not given) | 111% (inactive)
19 | CCOC(=O)c1sc(NC(=O)COc2cccc(/C=C3\CCc4cc(OC)ccc4C3=O)c2)nc1C | 34.7% (inactive)
20 | Cc1ccc(S(=O)(=O)N2CCN(C(=O)CSc3nc4ccc(C)cc4[nH]3)CC2)cc1 | 105% (inactive)
21 | CCOC(=O)c1cnc2c(C)cc(C)cc2c1NCCCN(C)C | 31.6% (inactive)
22 | Cc1ccc(C(NC(=O)c2ccccc2)c2ccc3cccnc3c2O)cc1 (stereo not given) | 26.5% (inactive)
23 | COc1ccc(C(=O)COc2ccc(/C=C3\Oc4ccc5ccccc5c4C3=O)cc2)cc1 | 90.9% (inactive)
24 | CCOC(=O)CCC(=O)O[C@H]1[C@H](O[C@@H]2[C@@H](C)[C@H](O[C@H]3C[C@@](C)(OC)[C@@H](O)[C@H](C)O3)[C@@H](C)C(=O)O[C@H](CC)[C@@](C)(O)[C@H](O)[C@@H](C)C(=O)[C@H](C)C[C@@]2(C)O)O[C@H](C)C[C@@H]1N(C)C | 111% (inactive)
25 | COc1ccc(-c2ccc(O)c(C(=O)/C=C/c3cc(OC)c(OC)c(OC)c3)c2)cc1 | 79.9% (inactive)
